# Assay outcomes from PubChem.
# In the library only some 2.3% were active in any assay of this set; here they are far more common.
# CF NFkB inh: inhibitors of PAF-induced NF-kB signaling, primary screen, cell-based, GFP fluorescence, uHTS; inhibition, % at 5 µM; KKLEB NF-kB-GFP reporter, GFP fluorescence overnight; AID 588850, 2011; hit rate 0.86% among 360,000;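 active = at least 50% inhibition at 5 µM, scaled per plate between neutral and stimulator controls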;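 also: PAF is a Pseudomonas aeruginosa culture filtrate used as stimulus; plate controls were PAF-stimulated DMSO wells for no effect and unstimulated DMSO wells for full effect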
# HIF-2a block: HIF-2a reporter inhibitors, primary screen, luminescence, 786-0 RCC cells; 786-0 RCC cells HIF-2a reporter, luciferase luminescence, overnight; inhibition, % at 18.8 µM; hit rate 0.72% among 360,000;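 active = inhibition of the luminescence signal of 40% or more relative to plate controls, in a single-dose primary screen at 18.75 µM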
# TWEAK-Fn14 inh: inhibitors of TWEAK-Fn14 signaling, primary screen, luciferase reporter cells, uHTS. TWEAK-stimulated Fn14 reporter cells, luciferase luminescence, 8 h. inhibition, % at 10 µM. hit rate 2% among 360,000. AID 1159606, 2016; in the data active = inhibition above about 50%
# LGR2 inh: inhibitors of bursicon-induced LGR2 CRE-luciferase signal, primary screen, cell-based, HEK293, CRE-luciferase reporter, bursicon stimulation | Drosophila bursicon receptor LGR2 (rickets) | bursicon-stimulated, 4 h | inhibition, % at 9.99 µM | hit rate 0.35% among 380,000 | AID 720647, 2013;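 active = drop in luminescence signal, shown as inhibition above about 50% in the replicate tests, limit read from the data, passing the limit was not always enough; inconclusive = probably only some replicates passing the limit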;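 also: agonist challenge used bursicon conditioned medium at about half maximal strength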
# KKLEB tox: cytotoxicity in KKLEB CF airway cells, primary screen, cytotoxicity control for CF NF-kB inhibitor project, cell-based, uHTS, fluorescence assay plates; activity change (cytotoxicity), % at 5 µM; KKLEB CF airway cells viability, ATPlite luminescence, overnight; active compounds read low; cells stimulated with P. aeruginosa culture filtrate; hit rate 0.36% among 360,000;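 active = corrected activity change at or below -50% at 5 µM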
# hiPSC survival: enhancers of single-cell hiPSC survival, primary screen, ATPlite luminescence | AID 602274, 2012 | hit rate 0.044% among 360,000 | survival enhancement, % at 20 µM | 100% = ROCK inhibitor wells, 0% = DMSO; in the data active = survival enhancement above about 18%;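 also: cells exposed to compounds for 16 hours before the ATP read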
# Active calls of the source: *; u = inconclusive; x = no result shown; ! = repeats disagree.
SMILES,CF NFkB inh,HIF-2a block,TWEAK-Fn14 inh,LGR2 inh,KKLEB tox,hiPSC survival
Nc1[nH]n(-c2ccccc2)c(=O)c1N=Nc1ccc2c(c1)OCCO2,-28,-140,68*,36,-9,-1
Nc1ccc2ccccc2c1[N+](=O)[O-],-7,2,-1,-15,-14,-2
N#C/C(=C\c1cccc([N+](=O)[O-])c1)c1nnc2n1CCCCC2,20,32,91*,20,-8,16
COc1ccc(NC(=O)N[C@@H]2CC[C@H](CCNC(=O)Nc3cc(F)ccc3F)O[C@@H]2CO)cc1,x,x,x,4,x,x
COc1ccc(-c2cnc3c(c2)C(=O)N([C@@H](C)CO)C[C@@H](C)[C@H](CN(C)S(=O)(=O)c2ccc(OC)cc2)O3)cc1,x,x,x,-4,x,x
COc1ccc2oc(C(=O)N3CCc4ccccc43)c(C)c2c1,-26,-72,73*,59*,-55*,-1
COc1ccc(-c2csc(N3N=C(C)C(C)C3=O)n2)cc1 (configuration not stated),5,-172,-4,-17,-3,1
O=C(NCC1CCCCC1)[C@@H]1N[C@@H]2c3ccc(C4=CCCCC4)c(=O)n3C[C@@H]2[C@H]1CO,x,x,x,-10,x,x
COc1ccc2cc3cc(C(=O)NCCc4ccc(OC)c(OC)c4)oc3nc2c1,3,24,66*,x,-4,-1
Cc1ccc(SCc2cc(=O)[nH]c(/N=C(\N)Nc3ccccc3Sc3ccccc3)n2)cc1,-6,0,65*,13,-5,-1
COc1ccc(-c2csc(NC(=S)NC(=O)/C=C/c3ccc(C(C)C)cc3)n2)cc1OC,14,-17,66*,10,9,1
CC1=CSC2=NC(=O)/C(=C\c3cccn3-c3ccccc3)C(=N)N12,-33,-7,43,13,15,4
COc1ccc(S(=O)(=O)Nc2ccc3c(c2)C(=O)N([C@H](C)CO)C[C@@H](C)[C@H](CN(C)Cc2ccccc2)OCCCC[C@H](C)O3)cc1,x,x,x,10,x,x
Cc1cc(-c2ccc(C)c(S(=O)(=O)NCc3ccc(Br)cc3)c2)on1,40,24,65*,15,6,0
COc1cccc(S(=O)(=O)N[C@H]2CC[C@@H](CC(=O)NCc3ccccc3)O[C@@H]2CO)c1,x,x,x,11,x,x
Cc1ncc([N+](=O)[O-])n1Cc1ccccc1,-1,4,9,x,5,-1
C[C@H](CO)N1C[C@H](C)[C@H](CN(C)C(=O)Nc2ccc(C(F)(F)F)cc2)OCCCC[C@H](C)Oc2ccc(NC(=O)Cc3ccccc3)cc2C1=O,x,x,x,3,x,x
O=C(CCCN1C(=O)/C(=C/c2cccs2)SC1=S)Nc1ccc(C(=O)O)cc1,-7,6,-5,18,9,0
Cc1ccccc1-c1nc2sc3c(c2c(=O)o1)CCC3,13,-52,0,x,-4,0
COc1ccc2c3c([nH]c2c1)[C@@H](CO)N(Cc1ccccc1)CC31CCN(C(=O)Nc2cccc(F)c2)CC1,x,x,x,-6,x,x
Cc1c(/C(O)=C2\C(=O)C(=O)N(CCCN(C)C)C2c2ccccc2)cnn1-c1ccccc1 (configuration not stated),7,20,82*,-5,-12,2
C[C@@H]1CN([C@@H](C)CO)C(=O)c2cc(NS(=O)(=O)c3cn(C)cn3)ccc2O[C@H]1CN(C)CC1CC1,x,x,x,22,x,x
CC(C)(C)c1ccc(C(=O)n2cnc3ccccc32)cc1,7,27,78*,-1,-4,0
CC1=[N+](C)c2c(ccc3cccnc23)C1(C)C,14,-21,78*,u,-1,-4
CCc1ccc2oc(-c3cc(N)ccc3Cl)nc2c1,-8,-5,83*,x,-9,-4
SMILES,CF NFkB inh,HIF-2a block,TWEAK-Fn14 inh,LGR2 inh,KKLEB tox,hiPSC survival
Cc1ncc([N+](=O)[O-])n1Cc1cccc(F)c1,-1,14,70*,13,-3,0
CNc1nc(NCc2ccccc2)c2sccc2n1,-24,-34,-53,-10,-6,-1
O=C(Cc1ccccc1)N[C@H]1CC[C@H](CC(=O)N2CCCCC2)O[C@@H]1CO,x,x,x,-1,x,x
CNC[C@@H]1Oc2ccc(NS(=O)(=O)c3ccc(Cl)cc3)cc2CC(=O)N([C@@H](C)CO)C[C@@H]1C,x,x,x,3,x,x
C[C@H]1CN([C@@H](C)CO)C(=O)c2cccc(NC(=O)c3nc4ccccc4s3)c2O[C@H]1CN(C)Cc1ccc(Oc2ccccc2)cc1,x,x,x,5,x,x
COc1ccc(C(=O)O/N=C(\N)c2ccccn2)c(OC)c1,-14,-78,88*,82*,-2,0
COc1ccccc1-c1cn(CC[C@H]2CC[C@H](NC(=O)C3CC3)[C@@H](CO)O2)nn1,x,x,x,17,x,x
COc1ccc(C(=O)c2cc([N+](=O)[O-])ccc2N2CCOCC2)cc1,60*,29,-1,4,-29,-2
C[C@H](CO)N1C[C@H](C)[C@@H](CN(C)C(=O)C2CCCCC2)Oc2cc(-c3cncnc3)ccc2S1(=O)=O,x,x,x,-5,x,x
CCC(C)(NC(=O)c1ccc2c(c1)OCO2)C(=O)NC1CCCCC1 (configuration not stated),-7,11,51*,-11,1,4
C[C@@H]1CN([C@H](C)CO)C(=O)c2cc(NS(=O)(=O)c3cccs3)ccc2O[C@@H](C)CCCCO[C@@H]1CN(C)S(=O)(=O)c1ccc(F)cc1,x,x,x,-23,x,x
COc1cccc2c1C(=O)c1c(O)c3c(c(O)c1C2=O)C[C@@](O)(C(C)=O)C[C@@H]3O[C@H]1C[C@H](N)[C@H](O)[C@H](C)O1,66*,26,96*,100*,-47,-4
CCCN(C)C[C@H]1Oc2cc(-c3cccnc3)ccc2S(=O)(=O)N([C@H](C)CO)C[C@H]1C,x,x,x,-8,x,x
Cc1nn(-c2ccccc2)c(C)c1/C=N/NC(=O)c1cc(C(C)(C)C)[nH]n1,13,9,-1,4,7,-1
CC(=O)c1c(O)c2ccccc2n(C2CCCCC2)c1=O,49,19,65*,x,0,0
N/C(=N\OC(=O)c1ccc(F)cc1)c1nonc1N,-14,-31,-14,-35,6,1
Cc1cc(C)c2nc(N3CCN(C)CC3)c(C#N)cc2c1,-10,-16,-32,x,-3,21*
